According to PubChem BioAssay (NCATS):
Inconclusive results are not listed. A number with no mark means an inactive call. Activity calls are given as the source filed them. Calls come from the whole dose curve; as a rule, active = well fitted inhibition curve with a large enough effect; inconclusive = small, poorly fitted or top-dose-only effect; inactive = flat fitted curve, though single readings scatter.

What follows are molecules tested against Phospholipid hydroperoxide glutathione peroxidase GPX4 (Homo sapiens) (UniProt P36969) (assay: Primary qHTS Assay for Inhibitors of Recombinant Selenoprotein Glutathione Peroxidase 4 (GPX4) (AID 1845192; note: nearly all actives have a fitted effect of over 65% in size)). Details: recombinant GPX4, GR-coupled NADPH fluorescence, 15 min; series mostly up to 27.8 µM; activity change, negative = inhibition: at the top concentration.
Sequence of Phospholipid hydroperoxide glutathione peroxidase GPX4 (Homo sapiens) (P36969 whole entry, looked up): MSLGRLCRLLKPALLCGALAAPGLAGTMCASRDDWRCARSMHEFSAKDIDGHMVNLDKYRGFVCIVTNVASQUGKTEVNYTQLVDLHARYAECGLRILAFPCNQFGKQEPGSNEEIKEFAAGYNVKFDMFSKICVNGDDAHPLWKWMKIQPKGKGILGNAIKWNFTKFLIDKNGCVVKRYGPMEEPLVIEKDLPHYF
Outline: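 NADPH consumption, followed by fluorescence at 340/450 nm between 0 and 15 min, reports GPX4 activity via coupled glutathione reductase (100 nM). Enzyme 200 nM was pre-exposed to compound 30 min; 0.5 mM cumene hydroperoxide and 1 mM GSH served as substrates.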
% is set by controls: 0 for no effect and ±100 for the full control effect.

| SMILES | activity change, negative = inhibition | outcome |
| --- | --- | --- |
| CC(C)=CCC[C@](C)(O[C@@H]1O[C@H](CO)[C@@H](O)[C@H](O)[C@H]1O)[C@H]1CC[C@]2(C)[C@@H]1[C@H](O)CC1[C@@]3(C)CC[C@H](O)C(C)(C)C3[C@@H](O[C@@H]3O[C@H](CO)[C@@H](O)[C@H](O)[C@H]3O[C@@H]3O[C@@H](C)[C@H](O)[C@@H](O)[C@H]3O)C[C@]12C (stereo partly drawn) | -0.476% [at 15.3 µM] |  |
| O=C(C[C@@H]1C(C(=O)O)=CO[C@@H](O[C@@H]2O[C@H](CO)[C@@H](O)[C@H](O)[C@H]2O)/C1=C\CO)OCCc1ccc(O)cc1 | -5.53% |  |
| CC1CCC2(C)CCC3(C)C(=CCC4C5(C)CCC(O)C(C)(C(=O)O)C5CCC43C)C2C1C (stereo not drawn) | -8.5% |  |
| C=C1CC[C@H]2[C@@](C)(CCC(O)[C@@]2(C)CO)[C@@H]1/C=C/C(=C\C(=O)O)C(=O)O (stereo partly drawn) | 2.87% |  |
| CCC(C)C(=O)O[C@H]1C[C@](C)(O)[C@]23OC(C)(C)[C@H](C[C@H](OC(=O)c4ccccc4)[C@]2(COC(C)=O)[C@H]1OC(=O)C(C)CC)[C@H]3OC(C)=O (stereo partly drawn) | -14.5% [at 15.3 µM] |  |
| CC(=O)/C=C/C1(O)C(C)=CC(=O)CC1(C)C (stereo not drawn) | -0.043% [at 50 µM] |  |
| CC1(C)CC[C@]2(C(=O)O)CC[C@]3(C)C(=CCC4[C@@]5(C)C[C@H](O)[C@H](O[C@@H]6O[C@H](CO)[C@@H](O)[C@H](O)[C@H]6O)[C@@](C)(CO)C5[C@H](O)C[C@]43C)[C@@H]2C1 (stereo partly drawn) | 4.5% [at 15.3 µM] |  |
| C=C(CC/C=C(\C)C(=O)O)C1(O)CC=C(C)CC1 (stereo not drawn) | 2.82% [at 50 µM] |  |
| O=C(Cc1ccc(Cl)cc1)Nc1cnccc1C(=O)O | -22.8% [at 50 µM] |  |
| CC(C)(O)C1CCC2(C)CCCC(C)(O)C2C1 (stereo not drawn) | -5.47% [at 50 µM] |  |
| CCC(C)C(=O)OC[C@H]1O[C@H](O[C@H]2O[C@H](CO)[C@@H](O)[C@H](O)[C@H]2O)[C@H](O)[C@@H](O)[C@@H]1O (stereo partly drawn) |  | inactive |
| CC(=O)O[C@@H]1[C@H](O[C@@H]2O[C@H](CO)[C@@H](O)[C@H](O)[C@H]2O)[C@@H](O[C@@H]2O[C@@H](C)[C@H](O)[C@@H](O[C@@H]3O[C@H](CO)[C@@H](O)[C@H](O)[C@H]3O)[C@H]2O)[C@H](OC(=O)[C@]23CCC(C)(C)C[C@H]2C2=CCC4[C@@]5(C)C[C@H](O)[C@H](O[C@@H]6O[C@H](C(=O)O)[C@@H](O)[C@H](O)[C@H]6O)[C@@](C)(C(=O)O)C5CC[C@@]4(C)[C@]2(C)CC3)O[C@@H]1C (stereo partly drawn) |  | inactive [at 9.73 µM] |
| COC(=O)C1=COC(O[C@@H]2O[C@H](COC(=O)/C=C/c3ccc(O)cc3)[C@@H](O)[C@H](O)[C@H]2O)C2C(CO)=CCC12 (stereo partly drawn) | -20.4% |  |
| CC(=O)OC1CCC2(C)C(CCC3(C)C2CC=C2C4CC(C)(C)CCC4(C)CCC23C)C1(C)C(=O)O (stereo not drawn) | -20.4% |  |
| C/C1=C\CC[C@]2(C)O[C@H]2C(=O)c2c(C)coc2C1 | -0.68% [at 50 µM] |  |
| COC(=O)C1=CO[C@@H](O[C@@H]2O[C@H](CO)[C@@H](O)[C@H](O)[C@H]2O)[C@H]2[C@@H]1[C@H](O)C[C@]2(C)O | -4.8% |  |
| C/C=C(\C)C(=O)OCC1OC(OCC2OC(OC3(CO)OC(CO)C(O)C3O)C(O)C(O)C2O)C(O)C(O)C1O (stereo not drawn) | -3.89% [at 15.3 µM] |  |
| CC(C)C(NC(=O)c1ccc(O)cc1)C(=O)N1CCCC1C(=O)Nc1c(O)cccc1C(=O)O (stereo not drawn) |  | inactive |
| Cc1c(F)cc(C(=O)NC2CC2)cc1-c1ccc(C(=O)NCC(C)(C)C)cn1 | 5.65% [at 50 µM] |  |

| SMILES | activity change, negative = inhibition | outcome |
| --- | --- | --- |
| O=C(OC[C@H]1O[C@H](O[C@]2(CO)O[C@H](CO)[C@@H](O)[C@@H]2O)[C@H](O)[C@@H](O)[C@@H]1O)c1ccc(O)cc1 | -13.7% |  |
| CSC(=O)OCC1=C[C@@H]2OC(=O)C3=CO[C@@H](O[C@@H]4O[C@H](CO)[C@@H](O)[C@H](O)[C@H]4O)[C@H]1[C@@H]32 | -4% |  |
| C=C(C(=O)OC)[C@]12O[C@@](C)(CC[C@@]3(O)/C(=C\C)C(=O)O[C@]3(C)C[C@@H]1OC(=O)C(CO)CN1CCCC1C(=O)O)CC2=O (stereo partly drawn) | -7.67% [at 15.3 µM] |  |
| CC1OC(OC2CCC3(C)C(CCC4(C)C3C=CC35OCC6(CCC(C)(C)CC63)CCC45C)C2(C)CO)C(OC2OC(CO)C(O)C(O)C2O)C(O)C1OC1OC(CO)C(O)C(O)C1O (stereo not drawn) | -4.96% [at 15.3 µM] |  |
| C=C[C@]1(C)C[C@@H](OC(=O)CSC2C[C@H]3CC[C@@H](C2)N3C)[C@]2(C)[C@H](C)CC[C@]3(CCC(=O)[C@H]32)[C@@H](C)[C@@H]1O (stereo partly drawn) | 4.79% [at 50 µM] |  |
| N#CC1C(=O)N=C(c2cc(Cl)ccc2O)C=C1c1cc(OCc2ccccc2)cc(OCc2ccccc2)c1 (stereo not drawn) | -5.64% [at 50 µM] |  |
| C/C=C(\C)C(=O)OCC1OC(OC2OC(CO)C(O)C(O)C2O)C(O)C(O)C1O (stereo not drawn) | -8.81% |  |
| FC(F)(F)Oc1ccc(-c2ccc3nnc(C(F)(F)F)n3c2)cc1 | 17% [at 50 µM] |  |
| C/C(=C\C(=O)C(C)C1CCC2C3=C(CCC21C)C1(C)CCC(=O)C(C)(C)C1(O)CC3)C(C)(C)O (stereo not drawn) | -18.6% |  |
| CC(C)c1ccc2c(c1)[C@H](O)CC1[C@@](C)(C(=O)O)CCC[C@]21C (stereo partly drawn) | -14.4% |  |
| O=c1[nH]ccc2nc(-c3ccc(CN4CCC(c5nc(-c6ccccn6)n[nH]5)CC4)cc3)c(-c3ccccc3)cc12 | -35.1% [at 50 µM] |  |
| C=C(C)C1CCC2(C(=O)OC3OC(COC4OC(CO)C(O)C(O)C4O)C(OC4OC(C)C(O)C(O)C4O)C(O)C3O)CCC3(C(=O)O)C(CCC4C5(C)CCC(=O)C(C)(C)C5CCC43C)C12 (stereo not drawn) |  | inactive [at 15.3 µM] |
| C/C=C1/[C@H](O[C@@H]2O[C@H](CO)[C@@H](O)[C@H](O)[C@H]2O)OC=C2C(=O)O[C@@H]3C[C@@H](C(C)CO)[C@H](COC(=O)C[C@H]21)[C@H]3C (stereo partly drawn) |  | inactive |
| O=C(CCc1ccccc1)c1c(O)c([C@@H]2O[C@H](CO)[C@@H](O)[C@H](O)[C@H]2O)c(O)c([C@@H]2O[C@H](CO)[C@@H](O)[C@H](O)[C@H]2O)c1O |  | inactive [at 15.3 µM] |
| C/C(=C\CCC(C)(C)O)CCO[C@@H]1O[C@H](CO[C@@H]2O[C@@H](C)[C@H](O)[C@@H](O)[C@H]2O)[C@@H](O)[C@H](O)[C@H]1O | -9.95% |  |
| CCC/C=C/C=C/C1CC(O)C(O)C(=O)C1CO (stereo not drawn) |  | inactive [at 50 µM] |
| C[C@@H](c1ccccc1)N(C(N)=NC#N)c1cccc2ncccc12 | -5.84% [at 50 µM] |  |
| COC(=O)CCC1(C)C(C(C)(C)O)C(O)CC2(C)Oc3c(C)c4c(c(OC)c3CC21)C(=O)OC4 (stereo not drawn) | -5.15% |  |
| O=C(C[C@@H]1C(C(=O)O)=CO[C@@H](O[C@@H]2O[C@H](CO)[C@@H](O)[C@H](O)[C@H]2O)/C1=C\CO)OCCc1ccc(O)c(O)c1 | 0.0639% |  |
